In the library only some 5.7% were active in any assay of this set; here they are far more common.
ssDAF12 agonist – activates DAF-12 receptor from parasite S. stercoralis. HEK293 ssDAF-12/GRIP1 lit1-tk-luc reporter, luminescence; % of 3 µM dafachronic acid response. activation, % at 6.8 µM. 370,000 compounds, 1% hits. AID 652126;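 active = activation above the mean over all tested compounds plus 3 SD, cut at about 0.9% in these data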;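 note: 0% = DMSO-only wells and 100% = 3 µM delta7-dafachronic acid wells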
DAX1 inh-1 – inhibitors of human orphan nuclear receptor DAX1 (NR0B1). P51843. HEK293 Gal4-DAX1 luciferase reporter, luminescence. inhibition, % at 6.75 µM. 340,000 compounds, 0.99% hits. AID 504766;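 active = inhibition above the mean over all tested compounds plus 3 SD, cut at about 4.2% in these data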;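 note: 0% = DAX1-transfected cells with DMSO and 100% = empty-vector control cells with DMSO; inhibition shows as a rise in luminescence from relieved DAX1 repression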
Target sequence (P51843 207-470 limits assumed): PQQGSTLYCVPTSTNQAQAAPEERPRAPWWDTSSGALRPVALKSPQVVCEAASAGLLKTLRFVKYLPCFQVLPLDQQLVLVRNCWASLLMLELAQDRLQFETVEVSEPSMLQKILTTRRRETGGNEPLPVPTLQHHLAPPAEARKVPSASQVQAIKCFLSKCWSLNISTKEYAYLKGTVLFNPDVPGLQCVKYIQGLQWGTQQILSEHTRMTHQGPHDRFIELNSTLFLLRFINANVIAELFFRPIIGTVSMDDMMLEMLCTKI
hgDAF-12 ag – activates the H. glycines DAF-12 receptor ligand-binding domain; HEK293 GAL4-hgDAF12 UAS-luciferase reporter, agonist luminescence; normalized to butyrate control; activation, % at 6.8 µM; 370,000 compounds, 1.8% hits;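 active = activation above a cutoff set at the mean of all screened compounds plus 3 SD, cut at about 10% in these data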;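 note: 0% = DMSO wells and 100% = sodium butyrate wells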
DAX1 inh-2 – inhibitors of DAX1 repression of SF-1 activated StAR promoter; inhibition, % at 6.8 µM; HEK293T StAR-luciferase reporter, SF-1/DAX-1 repression relief; 370,000 compounds, 1.1% hits; AID 652010;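 active = inhibition above the mean over all tested compounds plus 3 SD, cut at about 3.6% in these data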;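 note: 0% = DAX-1 cells with DMSO and 100% = cells lacking DAX-1 with DMSO; higher inhibition means more luminescence from relief of DAX-1 repression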
AHR act – activates the human aryl hydrocarbon receptor; AHR-responsive luciferase reporter cells, luminescence; activation, % at 5 µM; 320,000 compounds, 2.5% hits; AID 2796; in the data active = activation above about 47%;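 note: 0% = vehicle wells and 100% = reference agonist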
hcDAF12 agonist – activators of H. contortus DAF-12 nuclear receptor | HEK293 hcDAF-12 lit1-tk-luc reporter, luminescence; 0% DMSO, 100% Δ7-dafachronic acid | activation, % at 6.8 µM | 370,000 compounds, 1.4% hits | AID 652067;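 active = activation above the mean of all tested compounds plus 3 SD, cut at about 5.5% in these data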;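 note: 100% = response to 3 µM Δ7-dafachronic acid high control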
The depositor's hits bear a star; . = no result given; ! = repeats disagree.

SMILES	ssDAF12 agonist	DAX1 inh-1	hgDAF-12 ag	DAX1 inh-2	AHR act	hcDAF12 agonist
CC1CCN(C(=O)Cn2c(=O)oc3cc(S(=O)(=O)N4CCCCC4)ccc32)CC1	-1	4.9*	-1	2	1	-1
COc1cccc(/C=N/Nc2nc3ccccc3[nH]2)c1O	-1	-2	-8	-2	60*	-3
CCCCNc1c(-c2ccc(SC3CCCCC3)cc2)nc2ccccn12	0	5.1*	12*	4.0*	9	4
CC(=O)Cn1cnc2sc(-c3ccccc3)cc2c1=O	-1	1	11*	2	21	3
COc1ccc(/C=N/NC(=O)c2ccncc2)cc1OC	-1	0	-2	0	10	-2
Cc1cc(C)nc(SCc2cn3ccccc3n2)n1	-1	0	-2	0	16	-1
O=C(Cc1ccccc1)NN1C(=O)C2C3C=CC(C4CC34)C2C1=O (centres undefined)	0	-1	0	0	0	-1
O=C(CCn1c(=O)oc2ccc(Cl)cc21)N1CCN(c2ccccc2)CC1	-2	1	-1	0	1	1
c1ccc(-c2cn3nc4c(nc3n2)CCCC4)cc1	0	0	4	0	20	3
CCOc1ccccc1NC(=O)c1ccc2nc[nH]c2c1	-2	4.4*	0	0	-13	-2
Cc1cccc([C@H]2[C@@H]3C=CCC[C@@H]3C(=O)N2Cc2ccccc2)c1	-2	-1	1	3.8*	.	0
C=CCOc1c(Br)cc(/C=N/n2c(CC)n[nH]c2=S)cc1Br	-1	-1	1	1	68*	1
Cc1cc(Br)cn2c(Cc3ccsc3)c(-c3ccccc3)nc12	0	.	1	1	.	0
Cc1n[nH]c(C)c1CCC(=O)N/N=C/c1c(C)[nH]c2ccccc12	-1	6.2*	1	0	29	4
C/C=C/c1ccc(OCC(=O)Nc2ccc(C(N)=O)cc2)c(OC)c1	1.1*	1	1	0	2	1
CCOc1ccccc1-c1nc(-c2cccc(Br)c2)no1	.	-1	.	.	64*	.
CC(C)c1ccc(/C=N/NC(=O)C2CCCC2)cc1	0	0	8	4	2	6.0*
CC(C)=C(NC(=O)c1ccccc1Br)C(=O)NCCc1nc2ccccc2[nH]1	-1	1	-2	0	0	-2
COC(=O)c1ccc(-c2nc3cc(Cl)c(N)cc3s2)cc1	1	1	11*	2	2	3
O=C(Nc1ccc(Cl)c(Cl)c1)c1ccncc1	-1	-1	7	-1	65*	0
CN(C(=O)c1cccc(NC(=O)Cc2ccc(NC(=O)C3CCN(C(=O)C4CC4)CC3)cc2)c1)C1CCCC1	-1	-2	1	0	.	-1
O=C(Nc1cccc2cccnc12)c1ccccc1Cl	-2	.	0	0	8	-2
O=Cc1cnc(N2CCCCC2)s1	0	7.1*	1	1	2	-1
CCCc1nnc(NC(=O)CCC(=O)N2CCN(Cc3cc(Cl)ccc3OC)CC2)s1	-1	-1	0	0	2	0
O=C(N/N=C/c1ccco1)c1ccc(NC(=O)c2ccccc2Cl)cc1	-1	-1	0	0	-2	-1
SMILES	ssDAF12 agonist	DAX1 inh-1	hgDAF-12 ag	DAX1 inh-2	AHR act	hcDAF12 agonist
COc1ccccc1OC(=O)c1ccc(S(=O)(=O)N(C)C)cc1	-1	5.2*	3	0	5	-1
CCC(C)(C(=O)NC1CCCCC1)N(Cc1cccs1)C(=O)c1ccc(=O)[nH]c1 (centres undefined)	-1	4.7*	-1	-1	0	0
Cc1onc(-c2ccccc2)c1C(=O)OCC(=O)N1CCCCC1	-1	0	6	0	.	0
CC(=O)Nc1ccccc1C(F)(F)F	-1	4.3*	1	0	0	0
O=C(O)CSc1nnc(NC(=O)CN2CCOCC2)s1	-1	1	-1	0	0	0
O=C(Nc1ccc2c(c1)OCO2)c1c(F)cccc1F	-1	1	13*	2	40	6
COc1cc(C)nc(N(C)S(=O)(=O)c2ccccc2Cl)n1	-1	-1	1	-1	-1	-1
CC(=O)Nc1c2c(nn1-c1ccccc1C)CSC2	-1	0	-1	2	0	-1
Cc1ccccc1-c1nc(-c2ccccn2)no1	-1	-3	-3	1	29	5
CCCS(=O)(=O)NC(=O)C1(C)CCCN(C(=O)Cc2ccc3ccccc3c2)C1 (centres undefined)	-1	.	-1	1	.	1
COCCN1CCCc2nc(-c3ccc(Br)cc3)ccc21	0	.	11*	4.0*	.	1
NNc1nc(Nc2ccccc2)nc(Nc2ccccc2)n1	-1	-1	-1	0	81*	0
O=C(COC(=O)CN1C(=O)c2ccccc2C1=O)NC1CCCC1	-1	1	1	0	-1	-1
Cc1ccsc1/C=N/NC(=O)C(N)=O	-1	3	1	1	0	1
O=C(NCc1cccs1)C(=O)NCC1OCCCN1S(=O)(=O)c1cc(F)ccc1F (centres undefined)	-1	0	-1	-1	6	-1
COc1ccc(OC)c(NC(=O)c2ccc(-c3cccs3)cc2)c1	-1	-1	2	0	76*	2
CCc1cccc(NC(=O)c2ccc(Cn3nc(C)cc3C)o2)c1	0	-2	1	0	33	-2
O=C(NCCCn1ccnc1)c1ccc(Cl)c(Cl)c1	-1	0	0	0	51*	-1
COc1cccc(C(=O)NCC(C)(C)SCc2ccc(F)cc2)c1	-1	1	0	0	4	0
CCOC(=O)c1c(N=CN(C)C)c2cc([N+](=O)[O-])cnc2n1C	-1	1	3	0	4	0
COc1ccc(C2N(c3cc(Cl)ccc3OC)C(=O)C3CCCN32)cc1 (centres undefined)	-1	1	1	1	4	0
Cc1occc1C(=O)N1CCCC(N2CCN(c3cccc(C(F)(F)F)c3)CC2)C1 (centres undefined)	-1	-1	-1	-2	13	-2
CCCC(=O)Nc1ccccc1NC(=O)c1ccc(OCC)cc1	-1	1	3	0	14	0

Screening data: PubChem BioAssay, The Scripps Research Institute Molecular Screening Center
